Source: PubChem BioAssay
FECH inh = blocks human mitochondrial ferrochelatase activity; P22830; purified FECH, Ni-mesoporphyrin absorbance 550 nm; calls only at 10 µM (by protocol); AID 1671448; 3.3% of 20,000 active;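 active = enzyme reaction rate more than 3 SD below the solvent-only control wells on the same plate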;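 also: lower slope than DMSO wells means FECH inhibition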
Target sequence (P22830 whole entry, looked up): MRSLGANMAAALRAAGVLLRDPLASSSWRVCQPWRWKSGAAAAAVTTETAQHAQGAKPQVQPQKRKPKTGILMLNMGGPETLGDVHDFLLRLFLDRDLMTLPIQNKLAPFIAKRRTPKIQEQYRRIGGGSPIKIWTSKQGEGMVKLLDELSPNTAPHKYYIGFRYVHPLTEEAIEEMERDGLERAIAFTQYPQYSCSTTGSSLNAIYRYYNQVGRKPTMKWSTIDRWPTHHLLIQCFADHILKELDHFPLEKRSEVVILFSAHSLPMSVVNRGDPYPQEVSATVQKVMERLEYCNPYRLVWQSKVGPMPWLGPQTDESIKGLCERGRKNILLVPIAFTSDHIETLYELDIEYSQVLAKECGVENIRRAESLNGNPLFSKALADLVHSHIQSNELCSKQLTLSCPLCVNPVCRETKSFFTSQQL
Of the large screens only hits and unclear results are named; the others gave an inactive call. This excerpt belongs to a sample that is enriched for hits.

COc1ccc(C(=O)N(Cc2nc3nc(C)cc(C)n3n2)c2ccccc2)cc1	none
O=C(CNCCn1nnc2ccccc21)Nc1ccc(Cl)cc1F	none
O=C(CCN1CCCO1)N1CCC(Cc2nncn2-c2ccccc2)CC1	none
COC(=O)[C@H](c1ccccc1)n1ccnc1-c1ccc(OC)c(O)c1	none
O=C(C1CCOC1)N1CCOc2c(O)cc(-c3cccnc3)cc2C1 (stereo not drawn)	none
O=C(CN1CCCN(Cc2cccc(F)c2)S1(=O)=O)Nc1ccc(F)c(Cl)c1	none
COc1ccc(NC(=O)COc2cc(C)nc(-c3ccc(C)cc3)n2)cc1OC	none
COCCn1c(C)cc(C(=O)NCc2nc3cccnc3n2Cc2ccc(C)cc2)c1C	none
CCc1cc(Sc2ccccc2NC(=O)c2ccc(C(C)(C)C)cc2)n2nc(C)nc2n1	none
Cc1ccc(-c2nc(CSc3nc4c(c(=O)[nH]3)CCCC4)c(C)o2)cc1	none
Cc1c(Cl)cccc1Nc1c(-c2ccc3c(c2)CCCC3)c(=O)c1=O	none
CCc1nc2nc(C)[nH]n2c(=O)c1NC(=O)Nc1cc(C)ccc1OC	none
Cc1ccc(Cl)cc1NC(=O)CN1CCCN(Cc2ccccc2Cl)S1(=O)=O	FECH inh active
Cc1cccc(NS(=O)(=O)c2ccc(N)c(S(N)(=O)=O)c2)c1	none
CCOC(=O)Cn1c(=O)n(-c2ccc(C)c(C)c2)c2nc(-c3ccco3)nc(C(N)=O)c21	none
O=c1cc(CN2CCc3ccccc3C2)nc2nc(NCc3ccc(Cl)cc3)[nH]n12	FECH inh active
COc1ccccc1C(=O)N(Cc1nc2nc(C)cc(C)n2n1)c1ccc(C)cc1	none
Cc1cccc(CN2CCCN(CC(=O)Nc3cccc(C)c3)S2(=O)=O)c1	none
Cc1nc(C(C)C)cc(N2CCCC(OCc3ccccn3)C2)n1 (stereo not drawn)	none
COc1ccc(CN2CCCN(Cc3ccccc3Cl)S2(=O)=O)cc1	none
Cc1ccc(Cl)cc1NCc1cc(=O)n2[nH]c(NCc3ccc(F)cc3)nc2n1	none
CCN(CC)CCCNC(=O)CC1CCN(S(=O)(=O)c2ccc(C)cc2)CC1	none
NS(=O)(=O)c1ccc(CCNC(=O)CCCN2C(=O)c3cccnc3Sc3ccccc32)cc1	none
COCCn1c(CNS(=O)(=O)c2cc(C)cc(C)c2)nc2cccnc21	none
N[C@@H]1c2ccccc2C2(CCN(C(=O)c3nccc4ccccc34)CC2)[C@H]1O	none
Cc1ccccc1N1C(=O)N(Cc2ccc(C(C)(C)C)cc2)c2ccccc2S1(=O)=O	none
CCCc1cc(Sc2ccc(NC(=O)Nc3ccccc3Cl)cc2)n2ncnc2n1	none
Cc1cccc(CN(C)Cc2cn[nH]c2-c2ccc(F)cc2)c1O	none
CCOc1ccc(N(Cc2nc3nc(C)cc(C)n3n2)C(=O)c2ccc(C)cc2)cc1	FECH inh active
Cc1ccc(C2=CC(c3ccc(F)cc3)n3nc(NC(=O)C(C)C)nc3N2)cc1 (stereo not drawn)	none
O=C(NCc1ccccn1)C1(Oc2cccc3ncccc23)CCNCC1	none
Cc1ccc2c(c1)c(CNC(=O)C1CNCC(=O)N1)nn2C (stereo not drawn)	none
CC(C)c1ccc2c(c1)-c1ccccc1S(=O)(=O)N2CC(=O)NC(C)c1ccccc1 (stereo not drawn)	FECH inh active
c1ccc(Nc2nc(N3CCCCC3)nc3c2cnn3-c2ccccc2)cc1	none
Cc1ccc(NC(=O)CN2CCN(Cc3cccc(Cl)c3)S2(=O)=O)cc1	FECH inh active
O=S(=O)(c1cccs1)N1CCC(n2c(C(F)(F)F)nc3cccnc32)CC1	none
Cc1ccc(S(=O)(=O)N2CCN(Cc3nc4cccnc4n3-c3ccc(F)cc3)CC2)c(C)c1	none
CCC1=C(c2ccc(OC)cc2)S(=O)(=O)N(CC(=O)NCCC(C)C)C1=O	none
CCCc1nc(N2CCCOC(CN3CCOCC3)C2)c2cnn(C)c2n1 (stereo not drawn)	none
CCc1ccc(-n2c(CN3CCN(S(=O)(=O)c4ccc(CC)cc4)CC3)nc3cccnc32)cc1	FECH inh active
CN(C)C(C(=O)NCC1(O)CCCCC1)c1cccc(F)c1 (stereo not drawn)	FECH inh active
CCN(C1CCS(=O)(=O)C1)S(=O)(=O)c1cc(N2C(=O)CCS2(=O)=O)ccc1C (stereo not drawn)	FECH inh active
C=CCn1c(=O)oc2ccc(C(=O)N3CCN(c4cccc(Cl)c4)CC3)cc21	none
c1ccc(-n2cccc2CN2CCc3[nH]cnc3C2c2cccnc2)nc1 (stereo not drawn)	none
Cc1ccc(C)c(OC(C)C(=O)NCc2ccoc2)c1 (stereo not drawn)	none
Cc1ccc(F)cc1S(=O)(=O)Nc1cnc(N(C)Cc2ccccc2)c(C(=O)O)c1	none
CCc1ccccc1NS(=O)(=O)c1cc(C(=O)N2CCCC2)cs1	none
CC(C)(C)c1ccc(-c2nc3nc(CNc4ccccc4)cc(=O)n3[nH]2)cc1	FECH inh active
Cc1ccc(-c2nc(C)cc(OCC(=O)Nc3cc(C)ccc3C)n2)cc1	none
COc1ccc(CNc2nc3nc(CN4CCN(c5ccccc5)CC4)cc(=O)n3[nH]2)cc1	none
CC(C)c1cc(N2CCCCC2C)n2nc(-c3cccnc3)nc2n1 (stereo not drawn)	none
CNC(=O)c1ccc(Cn2c(=O)c3cc(OC)c(OC)cc3n(CC(=O)NCC3CCCO3)c2=O)cc1 (stereo not drawn)	FECH inh active
Cn1c(=O)c(C(=O)N2CCN(c3ccccn3)CC2)nc2ccccc21	none
CN1CCCC(CCNC(=O)CCN2CCCCO2)C1 (stereo not drawn)	none
CCc1csc(CNC(=O)c2ccc(N3CC(n4cccn4)C3)nc2)n1	none
